Some test systems named below: T-47D breast; BT-549 breast; MDA-MB-435 melanoma; SW-620 colon; MCF7 breast; HCT-116 colon; HCC-2998 colon; KM12 colon.
Holding throughout (assay): NCI-60 one-dose screen, 48 h (100 = growth as untreated, 0 = no growth, -100 = all killed)
Settings in all cases: 10 µM unless noted

Here are results for 16 compounds from PubChem BioAssay (NCI).

About 83,000 compounds went through this panel and 20% of them were active in at least one assay; those are over-represented in the sample as a whole.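 Note: values are percent growth. 100 is the growth of untreated cells, values between 100 and 0 indicate rising inhibition; between -100 and 0 indicates cell death.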 A number with no mark means an inactive call. Activity calls are given as the source filed them. The calls were made as follows: active = growth percent below 10; inactive = the rest.

Regarding `COc1ccc2cc(-c3nc4ccccc4[nH]3)c(=O)oc2c1`, the growth in the assay on T-47D breast was 92.9%; with BT-549 breast, 101%; in the assay on MDA-MB-435 melanoma, 108%; with SW-620 colon, 95.5%; in the assay with MCF7 breast, 89.3%; in the assay with HCT-116 colon, 93%. Besides, the growth is 78.3% in the assay on HCC-2998 colon and 93.8% with KM12 colon.
Take `O=C(/C=C/c1ccc(C(F)(F)F)cc1)c1ccc(Nc2nc(NCCO)nc(NCCO)n2)cc1`: the growth is 37.2% in the assay on T-47D breast; 21.3% in the assay on BT-549 breast; 92.8% with MDA-MB-435 melanoma; 1.28% (active) with SW-620 colon; 13.1% with MCF7 breast; -25.4% (active) in the assay on HCT-116 colon. Moreover, the growth in the assay with HCC-2998 colon was 97.4%; in the assay with KM12 colon, 19%.
As for `O=C1NC(=O)/C(=C/c2ccc(Cl)cc2Cl)N1`, the growth was 90.9% in the assay on T-47D breast; 104% in the assay with BT-549 breast; 116% in the assay on MDA-MB-435 melanoma; 102% in the assay with SW-620 colon; 95.3% in the assay on MCF7 breast; 114% with HCT-116 colon. Besides, the growth is 102% in the assay with HCC-2998 colon and 103% in the assay on KM12 colon.
With `c1ccc(COc2ccc(Nc3ncnc4c3cnn4-c3ccccc3)cc2)cc1`, the growth in the assay with T-47D breast is 100%; in the assay with BT-549 breast, 106%; with MDA-MB-435 melanoma, 90.1%; in the assay on SW-620 colon, 98.7%; with MCF7 breast it was 101%; in the assay with HCT-116 colon, 106%. The growth in the assay with HCC-2998 colon is 108%; in the assay on KM12 colon, 98.2%.
With `O=C(NC1CCS(=O)(=O)C1)c1ccc(C(=O)c2ccccc2)cc1` (stereo not drawn), the growth is 107% with T-47D breast; 121% in the assay with BT-549 breast; 101% in the assay on MDA-MB-435 melanoma; 95.8% with SW-620 colon; 105% in the assay with MCF7 breast; 104% with HCT-116 colon. Further, the growth in the assay with HCC-2998 colon is 103%; in the assay on KM12 colon, 125%.
As for `CC(=O)c1nn(-c2ccccc2)c(=Nc2ccccc2)cc1C`, the growth was 88.2% with T-47D breast; 99% in the assay with BT-549 breast; 112% in the assay with MDA-MB-435 melanoma; 104% with SW-620 colon; 93.4% with MCF7 breast; 98.2% in the assay with HCT-116 colon. Further, the figures for the growth in the assay on HCC-2998 colon and in the assay with KM12 colon were 100% and 99%, respectively.
Take `CC(C)C[C@H](NC(=O)/C=C/Cn1ccc2ccccc2c1=O)B(O)O`: the growth in the assay on T-47D breast is 17.6%; in the assay with BT-549 breast, 27.9%; in the assay with MDA-MB-435 melanoma it was -44.3% (active); with SW-620 colon, 24.6%; in the assay with MCF7 breast, 26.5%; with HCT-116 colon, 16.2%. The growth with HCC-2998 colon is 62.5%; in the assay with KM12 colon, 37.8%.
As for `O=C(/C=C/c1c(-c2ccccc2)[nH]c2ccccc12)S(=O)(=O)c1ccccc1`, the growth in the assay with T-47D breast was 29.4%; with BT-549 breast it was 87.9%; in the assay with MDA-MB-435 melanoma it was 9.36% (active); in the assay on SW-620 colon, 39.8%; in the assay on MCF7 breast, 43.3%; in the assay with HCT-116 colon, 46.1%. Further, the values for the growth in the assay on HCC-2998 colon and with KM12 colon were 60.7% and 36.3%, respectively.
`Cc1ccccc1NC(=O)N/C(N)=N/c1nc2ccccc2s1`: the growth is 61.1% in the assay with T-47D breast; -2.9% (active) in the assay with BT-549 breast; -11.4% (active) with MDA-MB-435 melanoma; 25.8% with SW-620 colon; 19% with MCF7 breast; 10.2% in the assay with HCT-116 colon. Moreover, the figures for the growth with HCC-2998 colon and in the assay on KM12 colon were 17.2% and 14.9%, respectively.
For the compound `Cc1sc2nc(NCc3ccccc3)[nH]c(=O)c2c1C`, the growth in the assay with T-47D breast is 31.6%; in the assay on BT-549 breast it was 53.9%; with MDA-MB-435 melanoma it was -31% (active); with SW-620 colon it was 26%; in the assay on MCF7 breast, 31%; in the assay with HCT-116 colon, 24.5%. Further, the growth was 87.7% in the assay on HCC-2998 colon and 36.2% in the assay with KM12 colon.
Consider `COc1cnc2c(c1)C(=O)c1c-2n(CCCN2CCCC2)c(=O)c2cc(F)ccc12`, for which the growth is -4.54% (active) in the assay with T-47D breast; -6.57% (active) with BT-549 breast; 16% in the assay on MDA-MB-435 melanoma; -33.2% (active) in the assay on SW-620 colon; 3.93% (active) in the assay with MCF7 breast; -77.3% (active) in the assay with HCT-116 colon. Besides, the growth with HCC-2998 colon was 16.9%; in the assay with KM12 colon it was -12.6% (active).
As for `C/C(=C\CCc1ccoc1)CC/C=C(\C)CCCN1CCOCC1`, the growth in the assay on T-47D breast is 27.4%; in the assay on BT-549 breast, 58.9%; in the assay with MDA-MB-435 melanoma, 71.8%; with SW-620 colon, 57.8%; in the assay on MCF7 breast, 28.1%; in the assay on HCT-116 colon it was 39.2%. In addition, the growth was 62.3% in the assay on HCC-2998 colon and 56.9% with KM12 colon.
Consider `COc1ccc2nc(NC(=O)CN3CCn4c(nnc4C(F)(F)F)C3)sc2c1`, for which the growth with T-47D breast was 95%; in the assay with BT-549 breast, 96%; with MDA-MB-435 melanoma it was 90%; in the assay with SW-620 colon it was 94.5%; in the assay with MCF7 breast, 69.6%; in the assay on HCT-116 colon, 99.4%. Besides, the growth is 103% in the assay on HCC-2998 colon and 79.3% in the assay with KM12 colon.
For the compound `CC1Cc2ccccc2N1C(=O)c1ccc(C(=O)c2ccccc2)cc1` (stereo not drawn), the growth in the assay on T-47D breast was 91.4%; with BT-549 breast it was 84%; in the assay with MDA-MB-435 melanoma it was 89.1%; in the assay on SW-620 colon, 95.1%; with MCF7 breast it was 103%; with HCT-116 colon, 81.1%. Further, the growth in the assay with HCC-2998 colon is 127%; in the assay on KM12 colon, 101%.
`O=C(Nc1cccc(-n2cc(-c3ccncc3)c(-c3cc(O)cc(Cl)c3)n2)c1)Nc1ccc(Cl)c(Cl)c1`: the growth with T-47D breast is -5.53% (active); in the assay with BT-549 breast, 0.544% (active); with MDA-MB-435 melanoma it was -33.3% (active); in the assay on SW-620 colon, -33.8% (active); in the assay on MCF7 breast, 2.74% (active); in the assay with HCT-116 colon, -57.3% (active). Moreover, the growth in the assay on HCC-2998 colon is 0.568% (active); in the assay on KM12 colon, 2.26% (active).
On to `Cc1n(Cc2ccc3ccccc3c2)cc[n+]1Cc1ccc2ccccc2c1`, for which the growth in the assay with T-47D breast is 0.847% (active); in the assay on BT-549 breast, -13.6% (active); in the assay with MDA-MB-435 melanoma, -14.6% (active); in the assay on SW-620 colon, 18.7%; with MCF7 breast it was 7.52% (active); in the assay on HCT-116 colon, 6.14% (active). For the same compound, the growth is 7.45% (active) with HCC-2998 colon and -9.94% (active) with KM12 colon.
